Consider 64 molecules from ChEMBL document CHEMBL3988442, “University of Dundee, Small-Polar-MMV Screening Library” (2021).

Molecules are shown by their SMILES. About 13,000 (27%) of roughly 48,000 compounds showed an effect of 50% or more. The list shows a part of the results.

For the test, the system named is Wolbachia pipientis. The test is described as follows: Anti-Wolbachia Cell-Based Screen. The class given is functional. Set-up: scale not given: in the data most compounds retested in dose-response had high values. The conditions noted are these: 5 µM.
As for `O=C(Cc1ccc2c(c1)CCO2)N1CCN(c2cnccn2)CC1`, the “Percent Effect” value was -10.75%.
The result for `O=C(NCc1ccccc1CN1CCC(O)CC1)Nc1ccncc1` reads -8.548%; that for `O=C(c1cc(-c2cn[nH]c2)nc2ccc(F)cc12)N1CCSCC1`, 9.042%.
For the molecule `Cc1cc(N2CCC(Cc3cccnc3)CC2)ncn1`, the “Percent Effect” value worked out at 156%.
For the molecule `COCCN1CCC(CNCc2c[nH]nc2C(C)(C)C)CC1`, the “Percent Effect” value was 88.21%.
On to `Cl.Cl.Fc1cccc(-c2c[nH]c(C3CCCN3)n2)c1` (centres undefined), for which the “Percent Effect” value is -26.74%.
The result for `CC(NC(=O)Nc1nnc(-c2ccccn2)s1)C(=O)OC(C)(C)C` (centres undefined) reads 4.269%; that for `Cc1nnc(NCC(c2cccs2)N2CCCC2)c(C#N)c1C` (centres undefined), 15.53%.
In the case of `CN(C)CC1CSCCCN1C(=O)c1ccsc1` (centres undefined), the “Percent Effect” value was found to be 106.6%.
Take `CNC(=O)C(CC(C)C)NC(=O)c1cccc(-c2nc(C)cs2)c1` (centres undefined): the “Percent Effect” value was 8.267%.
As to `CCc1ncncc1C(=O)NC1CCc2nc(C)cn2C1` (centres undefined), the “Percent Effect” value is 106.8%.
The result for `CCn1ccc(C(=O)N2CCOC(c3nc(-c4cccs4)no3)C2)n1` (centres undefined) reads 106.6%; that for `CCC(CO)N(Cc1ccccn1)C(=O)c1ccc(F)c(F)c1` (centres undefined), -4.122%.
Next, `CCC(NCc1nccn1C)c1nc(C(F)(F)F)cs1` (centres undefined): 20.15%; `Cc1ccc(-n2c(COC(C)C)n[nH]c2=O)cc1`: -8.363%; `Cc1nc(CN2C(=O)CCC23CCN(c2ncccn2)CC3)cs1.O=C(O)C(F)(F)F`: 11.75%.
The result for `CCN(CC)C(=O)c1ccc(Cl)c(NC(=O)c2cnc(C)cn2)c1` reads 101.4%; that for `Cc1ccccc1NC(=O)NCC(C)(O)c1cccs1` (centres undefined), 117.7%.
For `Cc1c(NCc2cccc(C#N)c2)cccc1S(=O)(=O)NC1CC1`, the “Percent Effect” value amounted to -25.48%.
Next, `CS(=O)(=O)N[C@@H]1CN(Cc2ccccc2)C[C@H]1O`: 118.1%; `O=C1N(c2ccccc2)Cc2n[nH]c(=O)n21`: -1.221%; `O=C(N[C@@H]1CN(CCc2ccc(F)cc2)C[C@H]1O)c1cscn1`: 115.2%.
The result for `NC(=O)c1cnc(NCC(=O)NCc2ccco2)c(Cl)c1` reads -1.038%; that for `O=C(O)C(F)(F)F.O=S(=O)(C1CC1)N1CCO[C@@H]2CC(COCc3cccnc3)C[C@H]21` (some centres undefined), 111.9%; that for `O=C(CSCC1CC1)N1CCCC(c2nccn2Cc2ccncc2)C1` (centres undefined), 26.77%.
`COc1ccc(CC(=O)N2CCc3nnc(N(C)C)cc3C2)cc1F`: the “Percent Effect” value is -3.012%.
For the molecule `CCCSc1ncc(C2CC(=O)NCc3nc4ccccn4c32)cn1` (centres undefined), the “Percent Effect” value worked out at 2.221%.
Next, `CCC(Nc1cccc(OC)c1)C(=O)N(CCOC)Cc1cnn(C)c1` (centres undefined): -17.99%; `CN(C)c1ncccc1CNC(=O)NCc1ccc(Cl)s1`: 103.5%; `FC(F)(F)c1ccc(-c2cc(NC3CCNCC3)nc3[nH]ccc23)nc1`: -3.524%.
The result for `CCN(CC)S(=O)(=O)c1cc(NC(=O)CCc2cscn2)ccc1C` reads -4.761%.
As to `CN1CCCn2c(nc(CNS(=O)(=O)C3CC3)cc2=O)C1.O=C(O)C(F)(F)F`, the “Percent Effect” value is listed as -4.96%.
The result for `O=C(NCCN1CCCC(CO)C1)c1ccc2sccc2c1` (centres undefined) reads 0.9044%; that for `CC(C)c1cc(C(=O)N2CCCC(n3cncn3)C2)n[nH]1` (centres undefined), 96.9%; that for `O=S(=O)(C/C=C/c1ccccc1)Cc1nc(C2CC2)no1`, 14.62%.
The result for `Cc1ccc(-c2cn3c(n2)CO[C@@H](CNCc2cccnc2)C3)cc1` reads 0.839%; that for `Cc1nc(C)n(CC2CCCN(c3ncnc4[nH]ccc34)C2)n1` (centres undefined), 6.618%; that for `c1cc(N2CCCCC2)ccc1-c1noc(CN2CCOCC2)n1`, 101.7%.
Next, `Cn1ccnc1CN1CCCN(C(=O)c2ccc3ccccc3c2)CC1`: 100.6%; `CN(Cc1ccco1)C(=O)NC(Cn1ccnc1)C(C)(C)C` (centres undefined): -3.966%; `N#CC1(C(=O)NCCCNc2ccc(C(F)(F)F)cn2)CCCC1`: -0.7429%.
Take `CC1CN(C)c2ccccc2CN1C(=O)c1ccc[nH]1` (centres undefined): the “Percent Effect” value was -9.61%.
The result for `CCSc1ccc(C(=O)Nc2c(C)nn(C(C)C)c2C)cn1` reads 10.44%; that for `Cc1ccc(N2CC[C@@H]3[C@@H]2CCN3C(=O)Cc2cccs2)nn1.O=C(O)C(F)(F)F`, 109.8%.
Next, `CCCc1n[nH]c(=O)n1Cc1ccccc1F`: -4.193%; `Fc1cc(F)cc(CN2CCC(c3cc4ncccc4cn3)CC2)c1`: 115.3%.
Consider `Cc1nc(-c2cc(C(=O)N3CCN(C)CC3)c3ccccn23)cn1C`, for which the “Percent Effect” value turned out to be 1.368%.
Next, `CCc1cnc(NCCSc2cnn[nH]2)nc1`: 4.76%.
The result for `Cc1nn(C)c(C)c1CN(Cc1cccn1-c1cccnc1)C(C)C` reads -3.784%; that for `O=C(CCNS(=O)(=O)c1cccnc1)N1CCOC(c2ccccc2)C1` (centres undefined), -17.46%; that for `CCn1cc(C(=O)NCC(OC)c2cccc(Cl)c2)cn1` (centres undefined), 4.602%.
Regarding `O=C(C1CC(=O)N(c2n[nH]c3cc(Br)ccc23)C1)N1CCCC1` (centres undefined), the “Percent Effect” value amounted to 93.67%.
Next, `COc1ccccc1C(=O)N1CCC(Oc2ccc(C#N)cn2)CC1`: -9.351%; `O=C(O)C(F)(F)F.O=C(c1ccccn1)N1CCC2(CC1)C(=O)Nc1ccccc12`: -9.696%.
Consider `Cn1nc(C(=O)NC2CC(C)(C)NC(C)(C)C2)cc1NC(=O)C1CC1`, for which the “Percent Effect” value was -0.3555%.
The result for `Cc1ccc(=O)n(CC2(O)CCN(Cc3ccsc3)CC2)n1` reads -12.71%; that for `O=C(CN1CCCC(Cn2cncn2)C1)NCc1ccco1` (centres undefined), 1.739%.
Next, `CSc1cc2c(cc1NC(=O)N(C)Cc1ccncc1)OCCO2`: -3.541%; `CCc1noc(CNC2CCCN(Cc3noc(C4CC4)n3)C2)n1` (centres undefined): 122.3%.
Take `Cc1nnc([C@@]23CCO[C@@H]2CCN(Cc2ccc4c(c2)OCO4)C3)o1`: the “Percent Effect” value is listed as 107.4%.
Take `CC(=O)N1CCC(c2nc(C)cc(-c3ccccc3C(=O)O)n2)CC1`: the “Percent Effect” value came to 83.33%.
For `CC(=O)c1cc(CC(=O)NCc2c(F)cccc2F)cs1`, the “Percent Effect” value is given as -9.682%.
The result for `CC(NC(=O)NCCCN(C)C)c1ccc2c(c1)CCC(=O)N2` (centres undefined) reads 1.464%; that for `COc1ccc(CNCC(C)Oc2ccccn2)cc1Br.Cl` (centres undefined), 9.774%.
